Measured values reported in the supplement of paper PMC10681739.

Assays:
ETS1 [1] = target: T1, ETS1 (UniProt P14921); test: ETS1 binding intensity (PBM fluorescence), ETS1 alone (arbitrary fluorescence units); higher = stronger binding; details: ETS1 concentration 1 nM; RUNX1 concentration 0 nM
T1 sequence: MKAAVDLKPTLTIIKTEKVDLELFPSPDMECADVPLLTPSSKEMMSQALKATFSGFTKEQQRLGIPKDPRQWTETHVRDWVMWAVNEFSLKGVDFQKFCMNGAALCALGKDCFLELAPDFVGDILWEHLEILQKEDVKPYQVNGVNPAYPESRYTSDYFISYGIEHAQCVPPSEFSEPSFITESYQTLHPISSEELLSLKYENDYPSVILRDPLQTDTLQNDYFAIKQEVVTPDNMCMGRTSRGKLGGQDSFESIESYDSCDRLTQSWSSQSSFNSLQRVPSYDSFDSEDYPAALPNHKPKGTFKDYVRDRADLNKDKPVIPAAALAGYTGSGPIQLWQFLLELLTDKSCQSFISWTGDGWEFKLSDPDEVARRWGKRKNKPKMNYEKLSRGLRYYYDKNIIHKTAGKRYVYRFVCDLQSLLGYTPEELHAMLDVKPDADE

ETS1 [2] = target: T1, ETS1; test: ETS1 binding intensity (PBM fluorescence) in presence of RUNX1, normalised to ETS1-only experiment (arbitrary fluorescence units); higher = stronger binding; details: ETS1 concentration 1 nM; RUNX1 concentration 25 nM

Sequence | ETS1 binding intensity (ETS1 [1]) | ETS1 binding intensity (ETS1 [2])
GAAACTTCTCAAGGAAATAGCTGTGGTAAACAATAC | 725 | 1730
GACCTGACAACATCCTGGCGCAGTGGGTTGGCCCTG | 496 | 420
TGTCCGGGCAGGAAGGGGTGCTCTGTGGGCTTGGAG | 948 | 1050
GGGGCAGGAAACAGCGTCCTGCGCGGGTAGCCCCTG | 775 | 918
AATGTAGGAAATTCCACTGCATAATTTGTGGTAGTG | 478 | 539
GACTGCGCCGGACGCGCCAGCCCTGCGGGATGACGT | 650 | 801
TTGCGTCACGTCCGGCCTGCGAGTTACCGCCCACTC | 690 | 603
AAGCAGAGCTCAGGATGTGGTGCCGTGCGAGGGCGG | 697 | 847
TGGATGGCGGCGGATACTGCCCATGCCGCAAGGCCG | 464 | 532
CTGAGGCGCGCCGGAAGGGCTAGCGGTCCCAGCATA | 1280 | 1430
AGGTACTCACCATTCCGGCGGTTGCTACTGTCACTG | 459 | 428
GGTACCAAGGGCAGAGGATGTGGTGAGGTGTGGAGG | 940 | 3140
AGCCCTCTGCAACTTCCCGGCCCCACAGCCCCACCC | 678 | 575
AGGGCGCCGCTTCCGGGAGCCCGCAAGCGGCCTCCG | 606 | 715
TGCACACATGAGGAAGGGGTAAGTGGTTTTCCCTAC | 498 | 468
TGCCGTTTCCGGGTCACCCAGGCAGCTTGTGGCGGC | 528 | 478
ACACCGCTCAGGAAGACAAAGCCACACCTCACACCA | 443 | 358
GAACCCAGGTCTGCTTCCTGTGGCCACCATCTGTGC | 761 | 684
CCACGCCCCCTCCTTCCGCTGCGGGAGATAGCCACT | 787 | 751
CGAAGGAGGAAGCTGCACAGGGTGTCTGTGGCTGGC | 443 | 428
GAACCCCAAGTTCCGGCTGGCACTGCGGCGGAGCCT | 452 | 299
TGGGGTGGGGTGGGAAGTGCCAGCGGTCTGGGTGTC | 537 | 486
GCAGCCAGGGTAGGAAGTGGTAAGACCTCCCTGTGA | 893 | 1230
